Source: PubChem BioAssay (NCI)
Values joined by “and” are separate entries in the source; they are usually repeats but may differ in a detail not shown here. Identical values can stand only once. Compounds without any hit were thinned out: in the full panel of roughly 83,000, 20% have a hit.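 Activity criterion: percent growth below 10, measured after cells in 96-well plates were exposed to a single compound concentration for 48 hours.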 Values without a mark were called inactive. Active and inactive are the calls of the source.

Assays:
Assay in all cases: NCI-60 one-dose screen, 48 h (100 = growth as untreated, 0 = no growth, -100 = all killed)
Settings in all cases: 10 µM unless noted
NCI-H23 lung = tested on: NCI-H23 lung
NCI-H226 lung = tested on: NCI-H226 lung
NCI-H322M lung = tested on: NCI-H322M lung
HOP-62 NSCLC = tested on: HOP-62 NSCLC
NCI-H460 lung = tested on: NCI-H460 lung
HOP-92 NSCLC = tested on: HOP-92 NSCLC
NCI-H522 lung = tested on: NCI-H522 lung
A549/ATCC NSCLC = tested on: A549/ATCC NSCLC
786-0 renal = tested on: 786-0 renal
COLO 205 colon = tested on: COLO 205 colon
DU-145 prostate = tested on: DU-145 prostate
K-562 leukemia = tested on: K-562 leukemia
MALME-3M melanoma = tested on: MALME-3M melanoma
MDA-MB-231 breast = tested on: MDA-MB-231 breast
RXF 393 renal = tested on: RXF 393 renal
SF-268 CNS = tested on: SF-268 CNS
SF-295 CNS = tested on: SF-295 CNS
SF-539 CNS = tested on: SF-539 CNS
UACC-257 melanoma = tested on: UACC-257 melanoma
M14 melanoma = tested on: M14 melanoma

SMILES | growth (NCI-H23 lung) | growth (NCI-H226 lung) | growth (NCI-H322M lung) | growth (HOP-62 NSCLC) | growth (NCI-H460 lung) | growth (HOP-92 NSCLC) | growth (NCI-H522 lung) | growth (A549/ATCC NSCLC) | growth (786-0 renal) | growth (COLO 205 colon) | growth (DU-145 prostate) | growth (K-562 leukemia) | growth (MALME-3M melanoma) | growth (MDA-MB-231 breast) | growth (RXF 393 renal) | growth (SF-268 CNS) | growth (SF-295 CNS) | growth (SF-539 CNS) | growth (UACC-257 melanoma) | growth (M14 melanoma)
C[C@]12CCC3[C@@H](C[C@@H]4SC(Nc5ccccc5)=N[C@@]45CC(=O)CC[C@]35C)[C@@H]1CCC2=O (some centres undefined) | 42.5% | 49.4% | 58.2% | 12.6% | -13% (active) | -18.2% (active) | -66% (active) | 33.5% | -45% (active) | -46.3% (active) | -14.7% (active) | 1.87% (active) | 8.73% (active) | 5.67% (active) | -63.8% (active) | 27% | 24.2% | -44.8% (active) | 3.21% (active) | 0.48% (active)
COc1ccc2c(c1)C1(C)CCN(C)CC(C1)C2O (centres undefined) | 98.1% | 81.7% | 105% | 100% | 105% | 101% | 90.2% | 95.1% | 94.8% | 103% | 104% | 99.9% | 93.3% | 113% | 97% | 100% |  | 97.2% | 97% | 98.1%
Cc1cc[c-]cc1.Fc1c[c-]c(-c2ccccn2)c(F)c1.[Pt+2].c1ccc([PH+](c2ccccc2)c2ccccn2)cc1 | 70% | 58.1% | 83.6% | 90.6% | 61.5% | 56.3% | 64.4% | 41.8% | 63.5% | 32.9% | 59.1% | 23.9% | -2.32% (active) | 67.8% | 32.6% | 62.1% | 72% | 72.3% | 87.2% | 62.1%
C[C@]12CC[C@H]3[C@@H](CC=C4c5nc(N)sc5CC[C@@]43C)[C@@H]1CC[C@@H]2O | 98.4% | 97.1% | 108% | 100% | 96% | 105% | 89.7% | 94.5% | 100% | 113% | 103% | 95.2% | 107% | 111% | 99.4% | 97.1% | 100% | 98.5% | 92.6% | 98.7%
CC(C)CCC1C(=O)NC(=O)NC1=O | 99.4% | 116% | 94.4% | 87.4% | 97.7% | 109% | 79.4% | 78.5% | 104% | 100% | 109% | 109% | 88.9% | 97.3% | 117% | 96.2% | 98.4% |  | 95.5% | 99.9%
O=C(NC(Cl)=C(Cl)Cl)P(=O)(c1ccccc1)c1ccccc1 | 105% | 101% | 108% | 104% | 114% | 97.4% | 99.4% | 101% | 101% | 118% | 118% | 121% | 104% | 98.9% | 100% | 110% | 72.9% | 106% | 110% | 111%
CCCCCCCCCCCCCCCC[n+]1ccccc1 | -38.3% (active) and -24.8% (active) | -77.3% (active) and -0.958% (active) | 11.4% and 40.2% | -84.4% (active) and -49.3% (active) | -88.3% (active) and -83.1% (active) | -48.4% (active) and -41.7% (active) | -57.3% (active) and -67.7% (active) | -61.4% (active) | -73% (active) and -92.8% (active) | -77.6% (active) and -71.5% (active) | -74.4% (active) and -12.9% (active) | -44.3% (active) and 0.871% (active) | -56.5% (active) and -38% (active) | -40.7% (active) and -32.7% (active) | -86.7% (active) | -58.9% (active) and -32.7% (active) | -69.1% (active) and -56.5% (active) | -70.3% (active) and -27.4% (active) | -52.2% (active) and -26.1% (active) | -49% (active) and -77.5% (active)
C/C(=C\c1ccn(-c2ccc(N)c(C(F)(F)F)c2)n1)[C@@H]1C[C@@H]2O[C@]2(C)CCC[C@H](C)[C@H](O)[C@@H](C)C(=O)C(C)(C)[C@@H](O)CC(=O)O1 | 32.9% | 52% | 23.2% | 41% | 12.7% | 52.4% | 30.3% | 31.1% | 27.4% | -16.5% (active) | -12.7% (active) | 11.9% | 51.7% | 22.8% | 8.01% (active) | 36% | 15.1% | -8.5% (active) | 64.3% | 21.7%
CC[C@H](C)[C@H](NC(=O)[C@H]1CCCCN1C)C(=O)N(C)[C@H](CCc1nc(C(=O)N[C@@H](Cc2ccccc2)C[C@H](C)C(=O)O)cs1)C(C)C | 29.9% | 31% | 49.9% | 12.6% | 8.77% (active) | 30.3% | -6.97% (active) | 22.4% | 31.8% | -37.9% (active) | 9.58% (active) | 6.62% (active) | 78.4% | 11.2% | 31.8% | 20.9% | -1.24% (active) | -12.9% (active) | 53.4% | 4.31% (active)
NC(=O)c1c(Br)c(Br)c(Br)c(Br)c1C(=O)O (tested in a mixture with another compound) | 99.9% and 100% | 99.8% and 98.4% | 105% and 114% | 124% and 103% | 111% | 85.8% and 86% | 93% and 99.3% | 102% and 98% | 109% and 104% | 113% and 104% | 112% and 108% | 80.6% and 79.6% | 102% and 91.1% | 87.5% and 94.2% | 106% and 112% | 97.7% and 100% |  | 97.2% and 98.4% | 98.7% and 105% | 97.1% and 107%
CCCN1C(=O)NC(=O)C(CC)(N2C(=O)c3c(F)c(F)c(F)c(F)c3C2=O)C1=O (centres undefined) | -52.1% (active) | 27.4% | -57.7% (active) | -57.3% (active) | -81% (active) | -50.5% (active) | -82.3% (active) | -64.7% (active) | -58.5% (active) | -81.9% (active) | -98.9% (active) | -81.7% (active) | -71.1% (active) | -78.7% (active) | -95.1% (active) | -82.5% (active) | -68.6% (active) | -96.7% (active) | -83.3% (active) | -64.7% (active)
CC1=C(C)C(=O)O[C@@H]([C@](C)(O)[C@]2(O)CC[C@@]3(O)[C@@H]4C[C@H]5O[C@]56CC=CC(=O)[C@]6(C)[C@H]4CC[C@]23C)C1 | -22% (active) | -45.2% (active) | -15.5% (active) | 2.69% (active) | 5.64% (active) | 15.7% | -59.5% (active) | 7.89% (active) | -30.7% (active) | -83.1% (active) | 7.11% (active) | 3.63% (active) | -4.58% (active) | 30.3% |  | -22.6% (active) | 4.3% (active) | -10.1% (active) | 6.11% (active) | 
COc1ccn(C)c(=O)c1C#N | 105% | 91.6% | 92.3% | 83.5% | 108% | 116% | 66.5% | 83.7% | 104% | 95.9% | 106% | 105% | 106% | 90.7% | 107% | 94.3% | 101% |  | 87% | 102%
